Measured values: PubChem BioAssay (NCATS)
Results filed as inconclusive are left out. Calls of active or inactive are those of the source. Unless noted, the call rests on the fitted dose curve; in most records, active means well fitted curve in the direction sought with a large enough effect; inconclusive means small, poorly fitted or top-dose-only effect, or another doubt; inactive means no such curve, though single readings can be large; an effect the other way counts as inactive or inconclusive.

Legend:
[1] = Cell Viability - BJ (AID 421; calls by dose curve;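 further: potency means the concentration at half of the fitted maximal effect; cells exposed to compound for 40 hours at 37 °C before readout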); conditions: BJ fibroblast viability, qHTS
Summary of the method: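 Cytotoxicity in human BJ foreskin fibroblasts is scored as loss of cellular ATP after a 40-hour exposure, measured by luciferase luminescence. Controls are DMSO and 100 uM tamoxifen.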

[2] = Cell Viability - Jurkat (AID 426;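 active means dose-dependent loss of cell ATP signal giving a full or clear fitted curve, ranked by lower potency value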; further: potency means the concentration at half of the fitted maximal effect); conditions: qHTS
Summary of the method: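 Luminescent ATP read-out (CellTiter-Glo, 20 min at room temperature) after 40 hr compound exposure at 37 °C of Jurkat E6-1 cells, 5000/well. Decreased ATP taken as cytotoxicity; AC50 from standard Hill equation.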

[3] = Cell Viability - Hek293 (AID 427;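 active means compounds whose dose-response curve shows a full or clear partial loss of cell viability, called from curve shape rather than a numeric limit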;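 further: potency means the concentration at half of the fitted maximal effect; cells exposed to compound for 40 hours at 37 °C before reading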); conditions: qHTS
Summary of the method: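 qHTS, human embryonic kidney (adenovirus-transformed) cells; 40 hr cpd, 37 °C; CellTiter-Glo ATP luminescence. Norm: DMSO = 0, 100 uM tamoxifen = 100% inhibition. Hill-fit AC50.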

[4] = Cell Viability - HepG2 (AID 433; calls by dose curve;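 further: potency means the concentration at half of the fitted maximal effect; potency for ATP loss meaning cytotoxicity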); conditions: qHTS
Summary of the method: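 HepG2 cells, 1500 per well, treated 40 hr at 37 °C in complete medium; viability from intracellular ATP by CellTiter-Glo luminescence. Normalized to DMSO and 100 uM tamoxifen; AC50 from Hill fit of qHTS concentration-response.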

[5] = Cell Viability - MRC5 (AID 434; calls by dose curve;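 further: potency means the concentration at half of the fitted maximal effect; potency reflects cytotoxicity seen as loss of intracellular ATP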); conditions: MRC5 lung fibroblast viability, qHTS
Summary of the method: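 AC50 values come from Hill-equation fits of intracellular ATP loss, measured by CellTiter-Glo luminescence. Normal lung fibroblasts (MRC5) had 40 hr compound treatment at 37 C, normalized between DMSO and 100 uM tamoxifen.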

[6] = Cell Viability - SK-N-SH (AID 435; calls by dose curve; further: potency means the concentration at half of the fitted maximal effect); conditions: SK-N-SH neuroblastoma cell viability qHTS
Summary of the method: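 SK-N-SH neuroblastoma cells (1500/well) treated 40 h at 37 °C in complete medium; viability read as cellular ATP by CellTiter-Glo luminescence. Normalized to DMSO and 100 uM tamoxifen; AC50 from Hill fits of qHTS concentration-response.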

[7] = Cell Viability - N2a (AID 540); conditions: N2a mouse neuroblastoma cell viability; activity change, negative = cytotoxicity: at 92.2 µM (top of the series);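 further: plate controls were DMSO alone for no effect and tamoxifen control for full effect; nearly all actives have a fitted effect of over 45% in size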
Summary of the method: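 N2a mouse neuroblastoma, 1500 cells/well, 5 hr settle; compound 40 hr, 37 °C; CellTiter-Glo 20 min RT; luminescence; Hill-fit AC50.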

[8] = Cell Viability - NIH 3T3 (AID 541); conditions: NIH 3T3 cell viability, qHTS; activity change, negative = cytotoxicity: at 92.2 µM (top of the series);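 further: plate controls were DMSO alone for no effect and tamoxifen positive control for full effect; nearly all actives have a fitted effect of over 25% in size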
Summary of the method: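 qHTS format; 40 hr compound exposure, 37 °C; CellTiter-Glo luminescence (cellular ATP) read-out after 20 min at RT. Decrease in ATP = cytotoxicity; AC50 from standard Hill fit.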

[9] = Cell Viability - HUV-EC-C (AID 542); conditions: HUV-EC-C endothelial cell viability, qHTS; series mostly up to 92.2 µM; further: on the % scale 0 is the no-effect control and ±100 the full control effect; nearly all actives have a fitted effect of over 35% in size
Summary of the method: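 Luminescent ATP read-out (CellTiter-Glo, 20 min room temperature) after 40 hr compound treatment of HUV-EC-C cells at 37 °C. Concentration-response data fitted with the standard Hill equation to give AC50; tamoxifen and doxorubicin served as positive controls.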

[10] = Cell Viability - SH-SY5Y (AID 544); conditions: SH-SY5Y neuroblastoma cell viability; viability change, negative = cytotoxic: at 92.2 µM (top of the series); further: nearly all actives have a fitted effect of over 55% in size
Summary of the method: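 SH-SY5Y, 1500 cells/well, 5 hr pre-incubation 37 °C; cpd 40 hr 37 °C; CellTiter-Glo 20 min RT; luminescence (ATP) read. qHTS concentration-response, Hill fit → AC50. Tamoxifen, doxorubicin as positive controls.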

[11] = Cell Viability - Renal Proximal Tubule (AID 545); conditions: renal proximal tubule cells viability, primary cells of rat origin; series mostly up to 91.7 µM; further: nearly all actives have a fitted effect of over 40% in size
Summary of the method: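 Rat renal proximal tubule primary cells, 1000/well, exposed to compounds for 40 hr at 37 °C in complete medium; cellular ATP read by CellTiter-Glo luminescence. AC50 from concentration-response fitted with standard Hill equation.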

[12] = Cell Viability - Mesenchymal (AID 546); conditions: mesenchymal cells viability, qHTS; series mostly up to 91.7 µM;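 further: cells exposed to compound for 40 hours before reading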
Summary of the method: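 CellTiter-Glo luminescence (intracellular ATP, 20 min room temperature) after 40 hr compound exposure at 37 °C of 1000 glomerulus-derived human kidney mesenchymal cells/well; AC50 values obtained by fitting qHTS concentration-response data to the Hill equation.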

[13] = Cellular Toxicity (caspase-3) HUV-EC-C (AID 656); conditions: HUV-EC-C cells, caspase-3 activation (apoptosis), vehicle = 0, 100 µM tamoxifen = 100%; series mostly up to 92.2 µM
Summary of the method: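 HUV-EC-C cells (1000/well) in complete medium, compound-treated 16 h at 37 °C; caspase-3/7 activity read by Caspase-Glo 3/7 luminescence. Normalized to DMSO (basal) and 100 uM tamoxifen (100%); AC50 from Hill-equation concentration-response fits.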

[14] = Cellular Toxicity (caspase-3) SHSY5Y (AID 657); conditions: SH-SY5Y caspase-3 activation, DMSO zero, 10 µM staurosporine = 100%; series mostly up to 91.7 µM
Summary of the method: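 SH-SY5Y human neuroblastoma cells, 1500/well, exposed to compound for 16 hours at 37 °C in complete medium. Caspase-3/7 activity read by Caspase-Glo luminescence after 1 hr at room temperature, normalized to DMSO and 10 uM staurosporine; AC50 from Hill fit.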

[15] = Cellular Toxicity (caspase-3) BJ (AID 658); conditions: BJ fibroblasts, luminescence, normalized: DMSO 0%, staurosporine 100%; series mostly up to 91.7 µM
Summary of the method: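 Caspase-Glo 3/7 luminescence, read 1 hr after reagent at room temperature, in normal BJ fibroblasts exposed 16 hours at 37 °C. AC50 values from Hill-equation concentration-response, scaled between DMSO basal and 10 uM staurosporine as 100%.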

[16] = Cellular Toxicity (caspase-3) MRC-5 (AID 659); conditions: MRC-5 cells, luminescence, normalized: DMSO 0%, 10 µM staurosporine 100%; series mostly up to 91.7 µM
Summary of the method: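 Luminescent Caspase-Glo 3/7 read-out (1 h, room temperature) after a 16 h, 37 °C compound exposure of MRC-5 lung fibroblasts at 1500 cells/well. Concentration-response AC50 from Hill equation; 0% DMSO, 100% 10 uM staurosporine.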

[17] = target: Mitogen-activated protein kinase 10 (Mus musculus) (UniProt Q61831); experiment: JNK3 AlphaScreen Assay (AID 530; active means well fitted curve in either direction with a large enough effect, not every such curve was filed as active;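 further: kinase came from lysate of stimulated human HepG2 cells; signal reports phosphorylation of biotinylated GST-cJun 1-79 at Ser73 with 10 µM ATP; on the % scale 0 is the no-effect control and ±100 the full control effect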); conditions: JNK3 lysate, c-Jun phosphorylation; series mostly up to 57.1 µM
Summary of the method: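 Kinase buffer: 20 mM Tris-HCl pH 7.6, 10 mM MgCl2, 1 mM DTT, 0.1 mM Na3VO4, 0.01% Tween-20; ATP 10 uM. Substrate biotin-GST-cJun(1-79), enzyme from activated HepG2 lysates. Detection by Ser73 phospho-antibody AlphaScreen.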

[18] = Cell Viability - H-4-II-E (AID 543); conditions: H-4-II-E rat hepatoma viability; series mostly up to 92.2 µM; further: on the % scale 0 is the no-effect control and ±100 the full control effect; nearly all actives have a fitted effect of over 35% in size
Summary of the method: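 qHTS, rat hepatoma H-4-II-E, 1500 cells/well; 40 hr compound exposure, 37 °C; CellTiter-Glo ATP luminescence after 20 min RT; AC50 by standard Hill fit.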

[19] = Cellular Toxicity (caspase-3) HepG2 (AID 654); conditions: HepG2 caspase-3 activation, luminescence; series mostly up to 92.2 µM;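 further: cells exposed to compound for 16 hours before reading; 0% = DMSO alone and 100% = caspase signal from 100 µM tamoxifen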
Summary of the method: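 Luminescent Caspase-Glo 3/7 readout after 16 hr compound exposure of human hepatocellular carcinoma HepG2 cells at 37 °C; qHTS concentration-response, normalized DMSO = 0%, 100 uM tamoxifen = 100%; AC50 by standard Hill equation.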

[20] = Cellular Toxicity (caspase-3) Jurkat (AID 655); conditions: Jurkat caspase-3 activation, luminescence; caspase-3 activation: at 92.2 µM (top of the series), DMSO = 0%, tamoxifen = 100%;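 further: cells exposed to compound for 16 h at 37 °C before reading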
Summary of the method: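 Jurkat cells (5000/well) in complete medium exposed 16 h at 37 C; caspase-3/7 activity read by Caspase-Glo luminescence after 20 min at room temperature. Normalized to DMSO and 100 uM tamoxifen; AC50 from Hill fits.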

CCCCC/C=C/C=C/C=O
inactive: Potency [1] > 92 µM | Potency [3] > 92 µM | Potency [4] > 92 µM | Potency [5] > 92 µM | Potency [6] > 92 µM | Potency [9] | Potency [10] | Potency [11] | Potency [12] | outcome [13] | outcome [14] | outcome [15] | outcome [16]
active: Potency [2] 29.6 µM | activity change, negative = cytotoxicity [7] -106% | activity change, negative = cytotoxicity [8] -100%

Nc1cccc(N)c1
inactive: Potency [1] > 92 µM | Potency [2] > 92 µM | Potency [3] > 92 µM | Potency [4] > 92 µM | Potency [5] > 92 µM | outcome [17] | activity change, negative = cytotoxicity [7] -0.534% | Potency [8] | Potency [9] | Potency [18] | Potency [10] | Potency [11] | Potency [12] | Potency [19] | caspase-3 activation [20] 0.427% | outcome [13] | outcome [16]

Cc1ccc(C(=O)O)cc1
inactive: Potency [1] > 92 µM | Potency [2] > 92 µM | Potency [3] > 92 µM | Potency [4] > 92 µM | Potency [5] > 92 µM | outcome [17] | activity change, negative = cytotoxicity [7] 3.7% | Potency [8] | Potency [9] | Potency [18] | Potency [10] | Potency [11] | Potency [12] | Potency [19] | caspase-3 activation [20] 1.89% | outcome [14] | outcome [15] | outcome [16]

CCCCCNCCCCC
inactive: Potency [1] > 92 µM | Potency [2] > 92 µM | Potency [3] > 92 µM | Potency [4] > 92 µM | Potency [5] > 92 µM | Potency [6] > 92 µM | activity change, negative = cytotoxicity [7] 0.97% | Potency [8] | Potency [18] | Potency [10] | Potency [11] | Potency [12] | Potency [19] | caspase-3 activation [20] -1.44% | outcome [13] | outcome [14] | outcome [15] | outcome [16]

O=[N+]([O-])c1ccc(Cl)cc1Cl
inactive: Potency [1] > 92 µM | Potency [2] > 92 µM | Potency [3] > 92 µM | Potency [4] > 92 µM | Potency [5] > 92 µM | outcome [17] | activity change, negative = cytotoxicity [7] 10.8% | Potency [8] | Potency [9] | Potency [18] | Potency [10] | Potency [11] | Potency [12] | Potency [19] | caspase-3 activation [20] 1.63% | outcome [13] | outcome [14] | outcome [15] | outcome [16]

CCC1CO1 (stereo not drawn)
inactive: Potency [1] > 92 µM | Potency [2] > 92 µM | Potency [3] > 92 µM | Potency [4] > 92 µM | Potency [5] > 92 µM | Potency [6] > 92 µM | activity change, negative = cytotoxicity [7] -4.66% | Potency [8] | Potency [9] | Potency [18] | Potency [10] | Potency [12] | Potency [19] | caspase-3 activation [20] 1.29% | outcome [13] | outcome [14] | outcome [15] | outcome [16]

Fc1ccccc1
inactive: Potency [1] > 92 µM | Potency [2] > 92 µM | Potency [3] > 92 µM | Potency [4] > 92 µM | Potency [5] > 92 µM | Potency [6] > 92 µM | activity change, negative = cytotoxicity [7] 2.48% | Potency [8] | Potency [9] | Potency [10] | Potency [11] | Potency [19] | caspase-3 activation [20] 0.771% | outcome [13] | outcome [14] | outcome [15] | outcome [16]

CCC=O
inactive: Potency [1] > 92 µM | Potency [2] > 92 µM | Potency [3] > 92 µM | Potency [4] > 92 µM | Potency [5] > 92 µM | Potency [6] > 92 µM | activity change, negative = cytotoxicity [7] 1.92% | Potency [9] | Potency [18] | Potency [10] | Potency [11] | Potency [12] | Potency [19] | caspase-3 activation [20] 3.47% | outcome [13] | outcome [14] | outcome [15] | outcome [16]

Oc1c(Cl)ccc(Cl)c1Cl
inactive: Potency [1] > 92 µM | Potency [2] > 92 µM | Potency [3] > 92 µM | Potency [4] > 92 µM | Potency [5] > 92 µM | outcome [17] | activity change, negative = cytotoxicity [7] -9.1% | Potency [9] | Potency [18] | Potency [10] | Potency [11] | Potency [12] | Potency [19] | caspase-3 activation [20] 0.893% | outcome [13] | outcome [14] | outcome [15] | outcome [16]

CO[Si](CCCNCCC[Si](OC)(OC)OC)(OC)OC
inactive: Potency [1] > 92 µM | Potency [2] > 92 µM | Potency [3] > 92 µM | Potency [4] > 92 µM | Potency [5] > 92 µM | outcome [17] | activity change, negative = cytotoxicity [7] -27% | Potency [9] | Potency [18] | Potency [10] | Potency [11] | Potency [12] | Potency [19] | caspase-3 activation [20] 2.91% | outcome [13] | outcome [14] | outcome [15] | outcome [16]

O=P(O)(OCc1ccccc1)OCc1ccccc1
inactive: Potency [1] > 92 µM | Potency [2] > 92 µM | Potency [3] > 92 µM | Potency [4] > 92 µM | Potency [5] > 92 µM | Potency [6] > 92 µM | activity change, negative = cytotoxicity [7] 4.67% | Potency [8] | Potency [9] | Potency [10] | Potency [11] | Potency [12] | Potency [19] | caspase-3 activation [20] 1.88% | outcome [13] | outcome [14] | outcome [15] | outcome [16]

Cc1ccccc1C(=O)O
inactive: Potency [1] > 92 µM | Potency [2] > 92 µM | Potency [3] > 92 µM | Potency [4] > 92 µM | Potency [5] > 92 µM | outcome [17] | activity change, negative = cytotoxicity [7] -16.3% | Potency [8] | Potency [9] | Potency [18] | Potency [10] | Potency [11] | Potency [12] | Potency [19] | caspase-3 activation [20] -1.34% | outcome [14] | outcome [15] | outcome [16]
